# Results filed as inconclusive are left out. The source made the active and inactive calls. Calls follow the shape of the dose curve; as a rule, active = well fitted cell-killing curve with a large enough effect; inconclusive = small, poorly fitted or top-dose-only effect; inactive = flat fitted curve, though single readings scatter. Bridge positions count the residues as written; N and C are the ends. Square brackets hold non-standard residues; d marks the D form. Peptide text beside a SMILES is read from it. * marks the point of attachment. ξ: configuration not given here. Octanoyl(6-Me) = CCC(C)CCCCC(=O)*; ξThr(3R) = C[C@@H](O)C(N)C(=O)O; dDab = NCC[C@@H](N)C(=O)O; Dab = NCC[C@H](N)C(=O)O
# Assay: Quantitative highthroughput screen to assess conditional lethalithy of P12 Ichikawa cells grown in Human Plasma-Like Medium with dialyzed fetal bovine serum (HPLM+ds) (AID 1963879); also: nearly all actives have a fitted effect of over 35% in size
# Conditions: ATP luminescence, 48 h; Potency: viability; series mostly up to 45.8 µM; viability: at the top concentration
# From the text: Assay Provider: Jason Cantor Ph.D.
# Department of Biochemistry
# University of Wisconsin-Madison, Madison, WI, USA
# Chemical screening studies have identified drug sensitivities across hundreds of cancer cell lines but most putative therapeutics fail to translate. Discovery and development of drug candidates in models that more accurately reflect nutrient levels in human blood is a major challenge. Here we performed high-throughput screens in conventional versus Human Plasma-Like Medium (HPLM) to identify compounds that were "missed" when screening using the artificial culture condition. Sets of conditional anticancer compounds spanned phases of clinical development and included non-oncology drugs were assessed. […] We also traced conditional phenotypes for several chemotherapeutics to availability of HPLM-specific metabolites and confirmed others for compounds whose reported targets are encoded by nonessential genes. Our findings establish generalizable strategies for exploiting conditional lethality in HPLM to reveal therapeutic candidates and mechanisms of action in cancer cells.
# Described herein are the results of each viability screens against three cell lines: NOMO1 (an acute myeloid leukemia cell line); P12-Ichikawa (a T-cell acute lymphoblastic leukemia); and SEM (a B-cell ALL). Each assay was screened using 3 different cell culture media: homemade human plasma-Like medium with 10% dialyzed fetal bovine serum (HPLM+ds); RPMI1640 with 10% untreated FBS and 5mM glucose (RPMI+s); and RPMI1640 with 10% dialyzed fetal bovine serum and 5 mM glucose (RPMI+ds).
# PROTOCOL TABLE (as described by Inglese J, Shamu CE and Guy RK. 2007)
# SEQUENCE No. (e.g., 1, 2, 3, etc.); […] (e.g., Cells, Incubation, Reagent, etc.); VALUE and DESCRIPTION.
# 1; Cells; 5 uL; white, solid bottom 1536-well Greiner assay plate.
# 2; Compounds; 23 nL; Kalypsis pin tool (Wako USA) equipped with a 1536-well pin head to transfer to the assay plates.
# 3; Incubation; 48 hours; 37C incubation.
# 4; Reagent; 3 uL; CellTiter Glo (Promega).
# 5; Incubation; 5 min, room temperature
# 6; Detection; Luminescence, Viewlux PerkinElmer.
# NOTES (numbers refer to Sequence numbers above)
# 1. Briefly, 5 ul of cell reagent was dispensed using a Multidrop Combi Dispenser. The NOMO1 and SEM cells were plated at 500 cells/well and the P12-Ichikawa line at 1000 cells/well.
# 2. After seeding the cells, 23 nL of MIPE 4.1 library compounds (in DMSO) were added to each plate using a Kalypsys 1536 Pintool dispenser. Bortezomib at final concentration of […] and DMSO were added to each plate as positive and negative controls respectively. For each screen, MIPE 4.1 compounds were added over an eleven-point concentration range […] in 3-fold dilutions.
# 3. Each plate was covered with a stainless steel gasketed lid to prevent evaporation and incubated for 48 hour at 37C, 95% relative humidity, and 5% CO2.
# 4-5. Three microliter CellTilter-GloTM luminescent substrate mix (Promega) reagent was added to the assay plate and incubated at room temperature for 5 min.
# 6. The luminescence signal was measured using a ViewLux (PerkinElmer) multiplate reader with a 2 second exposure time per plate. Data for each compound were normalized as percent viability such that measurements for DMSO and the empty well controls in each plate were defined as 100% and 0%, respectively.
# Potency is read from the fitted curve at half-maximal effect.
SMILES,viability,Potency
COC(=O)C1C2CC3c4[nH]c5cc(OC)ccc5c4CCN3CC2CC(OC(=O)c2cc(OC)c(OC)c(OC)c2)C1OC (stereo not given),101% (inactive),
CC(C)C[C@H](NC(=O)[C@H](Cc1ccccc1)NC(=O)c1cnccn1)B(O)O,,37.2 nM (active)
c1ccc2c(Oc3nc(Nc4ccc(N5CCOCC5)cc4)c4ncn(C5CCCCC5)c4n3)cccc2c1,101% (inactive),
Cc1cc2c(s1)Nc1ccccc1N=C2N1CCN(C)CC1,88.2% (inactive),
Cc1cn(CCN2CCN(c3ccccc3-c3cc(C#N)cc(C(=O)NCCCN4CCCC4)c3)CC2)c2ccccc12,,8310 nM (active)
Cc1cn([C@H]2C[C@H](N=[N+]=[N-])[C@@H](CO)O2)c(=O)[nH]c1=O,,10500 nM (active)
CC(C)(C)c1cnc(CSc2cnc(NC(=O)C3CCNCC3)s2)o1,,166 nM (active)
CN(C)CC[C@H](CSc1ccccc1)Nc1ccc(S(=O)(=O)NC(=O)c2ccc(N3CCN(Cc4ccccc4-c4ccc(Cl)cc4)CC3)cc2)cc1[N+](=O)[O-],,1480 nM (active)
Cn1cc(-c2ccc3nnc(C(F)(F)c4ccc5ncccc5c4)n3n2)cn1,86.4% (inactive),
Fc1ccc(C(c2ccc(F)cc2)N2CCN(CC=Cc3ccccc3)CC2)cc1,96.7% (inactive),
CC[C@H](NC(C)C)[C@H](O)c1ccc(O)c2[nH]c(=O)ccc12,101% (inactive),
COCCn1c2c([n+](Cc3cnccn3)c1C)C(=O)c1ccccc1C2=O,,235 nM (active)
Cc1cc(C(C)(C)C)c(O)c(C)c1CC1=NCCN1,,8330 nM (active)
COc1c(OCCCN2CCOCC2)ccc2c3n(c(=NC(=O)c4cnc(N)nc4)nc12)CCN3,,182 nM (active)
CCC(C)CCCCC(=O)N[C@@H](CCN)C(=O)NC(C(=O)N[C@H](CCN)C(=O)N[C@@H]1CCNC(=O)C([C@@H](C)O)NC(=O)[C@@H](CCN)NC(=O)[C@@H](CCN)NC(=O)[C@@H](CC(C)C)NC(=O)[C@H](Cc2ccccc2)NC(=O)[C@H](CCN)NC1=O)[C@@H](C)O (stereo partly drawn) ({Octanoyl(6-Me)}-[Dab][ξThr(3R)][dDab][dDab][Dab]F[dL][dDab][dDab][ξThr(3R)]; lactam 4-C),100% (inactive),
COc1ccc(C2=N[C@H](c3ccc(Cl)cc3)[C@H](c3ccc(Cl)cc3)N2C(=O)N2CCNC(=O)C2)c(OC(C)C)c1,,10500 nM (active)
CC(C)c1nn(-c2c(Cl)cccc2Cl)c2nc(Cc3ccc(OCCO)cc3)[nH]c(=O)c12,,166 nM (active)
CCNC(=O)[C@H]1O[C@@H](n2cnc3c(N)nc(NCCc4ccc(CCC(=O)O)cc4)nc32)[C@H](O)[C@H]1O,99.7% (inactive),
N#CC(=C(O)c1ccc(Cl)cc1Cl)c1nc2cc(Cl)ccc2c(=O)[nH]1,107% (inactive),
O=C(Nc1cccc(Cl)c1)Nc1ncc(CCNc2ncnc3ccsc23)s1,,372 nM (active)

SMILES,viability,Potency
COc1ccccc1N1CCN(CC(O)COc2cccc3ccccc23)CC1 (stereo not given),96.9% (inactive),
Cc1cccc(Nc2nc(N[C@@H]3CCCC[C@H]3N)ncc2C(N)=O)c1,,1320 nM (active)
Nc1nc(=O)n([C@H]2CSC(CO)O2)cc1F (stereo not given in full),101% (inactive),
Cc1cnc(C(=O)O)c[n+]1[O-],98.2% (inactive),
C[C@@H]1C(=O)O[C@H]2CC34[C@H]5C[C@@H](C(C)(C)C)C36[C@H](OC(=O)[C@@H]6O)O[C@@]4(C(=O)O5)[C@]21O (stereo not given in full),92.4% (inactive),
C=CC(=O)Nc1cc(NC(=O)c2ccc(C)c(NC(=O)c3ccno3)c2)cc(C(F)(F)F)c1,88.7% (inactive),
COc1cc(C(C)C)c2c(c1)S(=O)(=O)N(COc1cc(=O)n3cccc(OCCN4CCCCC4)c3n1)C2=O,93.3% (inactive),
c1ccc2[nH]c(-c3cscn3)nc2c1,,9350 nM (active)
CC(C)C[C@H](NC(=O)[C@H](CCc1ccccc1)NC(=O)CN1CCOCC1)C(=O)N[C@@H](Cc1ccccc1)C(=O)N[C@@H](CC(C)C)C(=O)[C@@]1(C)CO1,,33.2 nM (active)
C=C1C[C@@]2(O)O[C@@]3(C[C@H]2C(C)C)[C@H](C)CC[C@H]13,95.1% (inactive),
Cc1ccccc1-n1c(Cn2nc(-c3cccc(O)c3)c3c(N)ncnc32)nc2cccc(C)c2c1=O,,2960 nM (active)
NS(=O)(=O)c1ccc(NC2=CC(=O)c3ccccc3C2=O)cc1,97.7% (inactive),
NS(=O)(=O)OC[C@@H]1C[C@@H](n2ccc3c(N[C@H]4CCc5ccccc54)ncnc32)C[C@H]1O,,2960 nM (active)
Nc1nc(-c2nn(Cc3ccccc3F)c3ncccc23)nc(N)c1N1CCOCC1,87.6% (inactive),
Cc1ccc(S(=O)(=O)NC(=O)NN2CC3CCCC3C2)cc1 (stereo not given),,5900 nM (active)
CS(=O)(=O)c1ccc([C@@H](O)[C@@H](CO)NC(=O)C(Cl)Cl)cc1,82.8% (inactive),
O=C1Nc2ccc(I)cc2C1=Cc1cc(Br)c(O)c(Br)c1,92.2% (inactive),
OCC(O)C(O)C(O)CO (stereo not given),100% (inactive),
N#Cc1ccc(C(c2ccc(C#N)cc2)n2cncn2)cc1,104% (inactive),
COc1cc2c(Nc3ccc(NC(=O)c4ccccc4)cc3)ncnc2cc1OCCCN1CCOCC1,,3720 nM (active)
